ULK1 primary: inhibitors of human ULK1 kinase. O75385. AlphaScreen Atg13 phosphorylation by ULK1, luminescence. inhibition, % at 5.96 µM. actives 1.9% (n = 30,000). AID 1259251; in the data active = inhibition above about 43%;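 note: 0% = median of compound wells and 100% = no enzyme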
ASK1 primary: inhibitors of human ASK1 kinase. AlphaScreen MKK6 phosphorylation by ASK1, luminescence. inhibition, % at 7.44 µM. actives 0.99% (n = 22,000). AID 1159602; in the data active = inhibition above about 35%;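 note: 0% = median of compound wells and 100% = no enzyme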
Target sequence (Q99683 whole entry, looked up): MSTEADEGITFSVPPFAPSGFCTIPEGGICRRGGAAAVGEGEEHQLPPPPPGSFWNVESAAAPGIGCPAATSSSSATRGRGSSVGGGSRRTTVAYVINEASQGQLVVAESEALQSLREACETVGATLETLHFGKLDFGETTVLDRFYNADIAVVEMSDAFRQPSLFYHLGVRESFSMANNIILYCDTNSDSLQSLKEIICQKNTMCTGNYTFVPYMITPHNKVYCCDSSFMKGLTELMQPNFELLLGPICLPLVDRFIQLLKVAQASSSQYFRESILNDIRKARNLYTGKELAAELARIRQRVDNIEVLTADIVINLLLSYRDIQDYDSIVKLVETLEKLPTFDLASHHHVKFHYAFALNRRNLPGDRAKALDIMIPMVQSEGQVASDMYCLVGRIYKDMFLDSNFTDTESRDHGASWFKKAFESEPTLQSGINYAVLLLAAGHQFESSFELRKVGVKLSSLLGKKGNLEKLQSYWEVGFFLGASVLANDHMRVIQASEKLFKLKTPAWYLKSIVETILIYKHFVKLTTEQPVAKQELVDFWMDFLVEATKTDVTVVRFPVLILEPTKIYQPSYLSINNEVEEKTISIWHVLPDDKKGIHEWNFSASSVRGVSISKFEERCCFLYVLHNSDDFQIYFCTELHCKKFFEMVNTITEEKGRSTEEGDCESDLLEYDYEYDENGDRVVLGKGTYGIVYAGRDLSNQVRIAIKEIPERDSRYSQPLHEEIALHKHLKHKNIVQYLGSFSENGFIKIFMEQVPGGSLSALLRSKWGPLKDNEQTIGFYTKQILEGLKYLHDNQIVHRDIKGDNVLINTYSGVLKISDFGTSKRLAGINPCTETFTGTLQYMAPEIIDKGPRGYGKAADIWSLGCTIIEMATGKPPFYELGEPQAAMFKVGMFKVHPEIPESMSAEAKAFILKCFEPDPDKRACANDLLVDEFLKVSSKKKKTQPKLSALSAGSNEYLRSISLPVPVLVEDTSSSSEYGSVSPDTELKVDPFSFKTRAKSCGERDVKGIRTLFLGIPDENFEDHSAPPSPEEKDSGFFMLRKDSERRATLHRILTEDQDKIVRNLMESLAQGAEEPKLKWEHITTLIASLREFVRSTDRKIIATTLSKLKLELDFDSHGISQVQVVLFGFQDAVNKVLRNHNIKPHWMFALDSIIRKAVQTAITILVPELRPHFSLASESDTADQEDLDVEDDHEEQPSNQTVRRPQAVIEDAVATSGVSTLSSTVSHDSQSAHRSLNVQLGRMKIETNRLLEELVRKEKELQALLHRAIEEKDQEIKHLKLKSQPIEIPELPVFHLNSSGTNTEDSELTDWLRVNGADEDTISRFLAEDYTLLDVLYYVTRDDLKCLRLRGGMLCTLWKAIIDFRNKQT
The depositor's hits bear a star; nt = not tested or not shown. A selection: hits, their analogues and other compounds. The true share with any hit is near 2.5%.

SMILES	ULK1 primary	ASK1 primary
Cc1cnc(Nc2ccc3ncccc3c2)nc1Nc1ccc2c(c1)OCO2	-11	-29
c1ccc2c(-c3cc(NC4CC4)ncn3)csc2c1	-11	4
Cc1nn(C)c(C)c1-c1cc(C(=O)O)[nH]n1	-2	nt
NNCCc1ccccc1	-10	nt
CC(C)N(CCNC(=O)C1CCN(c2ccc(N3CCCC3CO)nn2)CC1)C(C)C (stereo not drawn)	56*	2
CC(C)NS(=O)(=O)c1ccc(Nc2nccc(-c3ccccc3)n2)cc1	-10	15
c1ccc(Nc2ccnc(Nc3ccncn3)n2)cc1	45*	16
CC(C)n1cnc2c(Nc3ccccc3)nc(Nc3ccncn3)nc21	50*	-5
c1ccc(CN2CCC(Nc3nc(Nc4ccccc4)nc4c3ncn4-c3ccsc3)CC2)cc1	4	17
Cc1ncc(COP(=O)(O)O)c(C=O)c1O	-13	nt
COc1ccc(CC(=O)Nc2ncc3ccc(-c4cn[nH]c4)cc3c2Cl)cc1	83*	1
c1ccc(-c2cc(N3CCN(c4ccccn4)CC3)nc(-c3cccnc3)n2)nc1	-6	nt
CC(=O)c1cccc(-c2ncc(C)c(Nc3ccc(N4CCOCC4)cc3)n2)c1	19	15
c1ccc(OCCNc2nc(Nc3ccncn3)nc3c2ncn3C2CCCCC2)cc1	10	8
O=C(O)c1ccccc1-c1c2cc(I)c(=O)c(I)c-2oc2c(I)c(O)c(I)cc12	26	nt
N[C@@H]1CC[C@H](C(=O)Nc2ccc3cnccc3c2)C1	8	-2
NC(C(=O)N1CC[C@H](C(=O)Nc2ccc3[nH]ncc3c2)C1)c1ccc(Br)cc1 (stereo partly drawn)	2	5
Cn1cc(-c2cc(Nc3ccc(N4CCOCC4)cc3)ncc2Cl)cn1	61*	-1
CC(C)n1cnc2c(Nc3ccc(N4CCOCC4)cc3)nc(NCc3ccc4c(c3)OCO4)nc21	7	35
CC(C)[C@@H](O)C(=O)N[C@H]1CC[C@@H](C(=O)Nc2ccc3[nH]ncc3c2)C1	1	13
COc1cc(Nc2nc(NCCCN3CCCC3=O)c3[nH]cnc3n2)cc(OC)c1OC	74*	-33
c1ccc(CNc2cc(Nc3ccncc3)ncn2)cc1	20	-16
CNC(=O)c1ccccc1Nc1cc(Nc2ccc(N3CCOCC3)cc2)ncc1C(F)(F)F	90*	1
CC(=O)Nc1ccc(Nc2nc(Nc3ccncc3)nc3c2ncn3C(C)C)cc1	66*	7
COc1cc(Nc2nc(NC3CC3)c3[nH]cnc3n2)cc(OC)c1OC	62*	-6
SMILES	ULK1 primary	ASK1 primary
CNC(=O)c1cc(F)ccc1Nc1cc(Nc2cccc(OC)c2)ncc1C(F)(F)F	84*	0
CNC[C@H](O)c1ccc(O)c(O)c1	0	nt
Oc1cccc2c1CC=CC2	10	nt
CNC(=O)c1ccccc1Nc1cc(NC(=O)Cc2ccc3c(c2)OCO3)ncc1C(F)(F)F	55*	12
COc1cccc(CNC(=O)Nc2ccc(-c3ncnc4[nH]ccc34)cc2)c1	16	-7
Cc1cnc(-c2ccc(C(=O)NC3CC3)cc2)nc1NCCO	3	-9
COc1cc(Nc2nc(NCc3ccc4c(c3)OCO4)nc3nc[nH]c23)cc(OC)c1OC	-14	21
Cc1[nH]nc2ccc(Nc3nccc(-c4cncc(N5CCOCC5)c4)n3)cc12	49*	7
O=C(Nc1nc2ccc(-c3cn[nH]c3)cc2s1)c1ccccc1	13	6
CNC(=O)c1cc(F)ccc1Nc1cc(Nc2ccc3c(c2)CC(=O)N3)ncc1C(F)(F)F	66*	16
COc1ccc(CNc2nc(Nc3ccc(OC)cc3)nc3c2ncn3C(C)C)cc1	-26	9
Cc1ncn(-c2ccc(Nc3cc(-c4cn(Cc5ccccc5)nc4-c4ccc(F)cc4)ccn3)cc2)n1	-37	0
N#Cc1cc(-c2ccnc(Nc3ccc(-n4cnc(N5CCOCC5)n4)cc3)n2)ccc1N1CCC(O)CC1	49*	-15
COc1cnc(Nc2ccc(N3CCOCC3)cc2)nc1Nc1ccccc1C(N)=O	85*	-83
CN(C)c1cccc(Nc2nc(NCCO)c3ncn(Cc4ccc(C(F)(F)F)cc4)c3n2)c1	54*	7
CNC(=O)c1cc(F)ccc1Nc1cc(Nc2cc(-c3cncnc3)nc(C)n2)ncc1C(F)(F)F	58*	9
O=C(c1ccc(Nc2ccc3[nH]ncc3c2)nc1)N1CCOCC1	-2	-9
c1ccc(Nc2nc(Nc3ccccn3)nc3c2ncn3C2CCCCC2)cc1	9	0
Cc1nc(C)n(-c2ccc(Nc3nccc(-c4cc(F)cc(-c5ccnn5C)c4)n3)cc2)n1	-1	5
N[C@@H](Cc1ccc(Br)cc1)C(=O)N1CCC(c2nc(-c3ccncc3)no2)C1 (stereo partly drawn)	3	-5
O=C1/C(=C/c2cccs2)CCC/C1=C\c1cccs1	82*	nt
CCCc1nc(C(C)(C)O)c(C(=O)OCc2oc(=O)oc2C)n1Cc1ccc(-c2ccccc2-c2nn[nH]n2)cc1	-4	nt
COc1ccc(-c2nc(C(=O)NCCCN3CCCC3=O)cs2)cn1	-1	-1
O=C(NC1CC1)c1ccc2nc(Nc3ccc4ncccc4c3)sc2c1	5	4
Cn1cnnc1-c1ccc(Nc2nccc(-c3cc(C#N)cc(N4CCOCC4)c3)n2)cc1	-14	12
SMILES	ULK1 primary	ASK1 primary
Nc1nc(NCCc2ccc(O)cc2)cc(N2CCC(N3CCOCC3)CC2)n1	0	-19
CC(=O)Nc1ccc(Nc2nc(Nc3ccncn3)nc3c2ncn3C(C)C)cc1	55*	4
O=C(Nc1ccc(Nc2nccc(-c3ccc4nc(C5CC5)[nH]c(=O)c4c3)n2)cc1)N1CCCC1	59*	-44
CCCNc1ccnc(Nc2cccc(N(C)C)c2)n1	13	22
O=C(Cc1ccccc1)Nc1cnn(-c2cccc(C(=O)Nc3cccc(Cn4cccn4)c3)c2)c1	-16	-4
Nc1cccc(-c2nc(NCc3ccccc3)c3[nH]cnc3n2)c1	-4	-1
c1ccc2c(c1)OCC(c1nc(-c3ccc(-c4ncnc5[nH]ccc45)cc3)n[nH]1)O2 (stereo not drawn)	7	-15
COc1ccc(CCNC(=O)c2ccc3nc(N4CCN(Cc5ccc6c(c5)OCO6)CC4)sc3c2)cc1	8	-5
c1cn(-c2ccc(Nc3cc(Nc4ccc(N5CCOCC5)cc4)ncn3)cc2)cn1	-7	3
Cc1nc(N)cc(-c2ccc(NC(=O)C3COc4ccccc4O3)cc2C)n1 (stereo not drawn)	0	-8
Cc1nn(C)c(C)c1-c1ccc(C(=O)NCc2cccc(C(F)(F)F)c2)s1	-20	-21
Cc1nc(Nc2ccccc2)cc(-c2cncc(-c3ccccc3)c2)n1	0	nt
CNC(=O)c1ccccc1Nc1cc(Nc2ccc(N3CCOCC3)cc2F)ncc1C(F)(F)F	89*	-1
CC(=O)Nc1ccc(Nc2nc(N3CCOCC3)nc3c2ncn3-c2ccsc2)cc1	-5	-30
Cc1ncn(-c2ccc(N(CC3CC3)c3ncc4cccc(-c5cnn(CC6CC6)c5)c4n3)cc2)n1	99*	-6
O=S(=O)(c1ccc(Br)cc1)N1CCC(Nc2ccc3cnccc3c2)CC1	-18	-26
COc1cccc(CNC(=O)Nc2ccc(-c3cn[nH]c3)cc2SCCN(C)C)c1	15	12
CC(C)n1cnc2c(Nc3ccccc3)nc(Nc3cnccn3)nc21	23	3
Cc1nc(C)n(-c2ccc(Nc3nccc(-c4cccc(-n5ccnc5)c4)n3)cc2)n1	-92	-72
